# Source: PubChem BioAssay (NCI)
# The panel holds about 83,000 compounds, 20% with a hit somewhere; the sample as a whole holds those more often.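 Note: values are percent growth. 100 is the growth of untreated cells, values between 100 and 0 indicate rising inhibition; between -100 and 0 indicates cell death.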 The source made the active and inactive calls. Rule for the calls: active = growth percent below 10; inactive = the rest.
# Test system: MDA-MB-468 breast
# Experiment: NCI-60 one-dose screen, 48 h (100 = growth as untreated, 0 = no growth, -100 = all killed)
# Details: 10 µM unless noted
row,Structure (SMILES),growth
1,CCOC(=O)C1CCN(c2ccc(N3C[C@@H](CNCc4ccc(C(=N)N)cc4)OC3=O)cc2)CC1,100% (inactive)
2,COc1ccc(-c2nc(/C=C3\C(=O)N(C)c4ccccc43)c3ccccn23)cc1,98.5% (inactive)
3,Clc1cccc(/C=N/Nc2nc(N/N=C/c3cccc(Cl)c3Cl)nc(N3CCCCC3)n2)c1Cl,92.8% (inactive)
4,CCC1(C)OC(=O)NC1=O (centres undefined),107% (inactive)
5,COc1cccc(C(=O)O)c1OC,105% (inactive)
6,CC(O)CCC(C)[N+](=O)[O-] (centres undefined),107% (inactive)
7,CCN(CC)CCC(C(=O)O)(c1ccccc1)c1ccccc1,120% (inactive)
8,COC1CC2CCC(C)C(O)(O2)C(=O)C(=O)N2CCCCC2C(=O)OC(C(C)CC2CCC(O)C(OC)C2)CC(=O)C(C)C=C(C)C(O)C(OC)C(=O)C(C)CC(C)/C=C/C=C/C=C1C (centres undefined),23.3% (inactive)
9,CO[C@@H](C)Cn1c(=O)n(C)c2cnc3ccc(-c4cncc(C(C)(C)O)c4)cc3c21,-45.9% (active)
10,O=S(=O)(Nc1cccc2ccccc12)c1ccc(-c2cnc(C3CC3)o2)cc1,0.881% (active)
11,c1ccc(Cn2nc3c(c2-c2ccccc2)-c2oncc2CC3)cc1,101% (inactive)
12,O=C(Nc1ccc(-n2ccc3c(NC(=O)c4ccccc4)ncnc32)cc1)Nc1cccc(Cl)c1Cl,-35.7% (active)
13,O=C(CCCCCCNC(=O)C(O)(O)C(F)(F)F)Nc1ncc(-c2ccccc2)s1,-25% (active)
14,O=C(Nc1cccc(-n2cc(-c3ccncc3)c(-c3ccc(Cl)c(O)c3)n2)c1)Nc1ccc(Cl)c(Cl)c1,2.25% (active)
